The values that follow come from PubChem BioAssay (NCI).

The nature of experiment [1]: NCI Yeast Anticancer Drug Screen. Data for the rad50 strain (AID 155).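 Also: 0% = growth of vehicle-only cultures of the same strain.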 The following applies: S. cerevisiae rad50 strain growth inhibition, stronger effect = higher value. In short, it runs like this: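 Readout: growth inhibition relative to vehicle-treated cultures. Compound exposure was carried out in a genetically defined yeast strain deficient in DNA damage repair.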
Experiment [2] can be described thus: NCI Yeast Anticancer Drug Screen. Data for the mec2-1 strain (AID 157). The following applies: S. cerevisiae mec2-1 strain, stronger effect = higher value. In outline:
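Mutant yeast (mec2-1) grown with compound; growth inhibition relative to vehicle control reported.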

Experiment [3] in a line: NCI Yeast Anticancer Drug Screen. Data for the sgs1 mgt1 strain (AID 161).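 Also: 0% = growth of cultures given vehicle only.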 The note with it: S. cerevisiae sgs1 mgt1 strain, stronger effect = higher value. In short, it runs like this:
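Growth of a repair-deficient yeast mutant was monitored after compound treatment and expressed as inhibition relative to vehicle-treated cultures.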

Experiment [4] is described as follows: NCI Yeast Anticancer Drug Screen. Data for the cln2 rad14 strain (AID 165).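 Also: 0% = growth equal to vehicle treated cultures.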 The following applies: S. cerevisiae cln2 rad14 strain, stronger effect = higher value. In short, it runs like this:
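Readout is yeast growth inhibition versus vehicle-treated controls, using a strain with cln2 and rad14 alterations exposed to compound.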

Experiment [5] in a line: NCI Yeast Anticancer Drug Screen. Data for the bub3 strain (AID 167). The following applies: S. cerevisiae bub3 mutant strain, stronger effect = higher value. In outline:
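Readout: yeast growth inhibition, expressed relative to vehicle-only wells. The test organism is a mutant strain from a panel with lesions in DNA repair or checkpoint genes.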

Experiment [6] in a line: NCI Yeast Anticancer Drug Screen. Data for the mlh1 rad18 strain (AID 175). The note with it: S. cerevisiae mlh1 rad18 strain growth inhibition, stronger effect = higher value. In outline:
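Genetically defined yeast (DNA repair-deficient) exposed to compounds; growth inhibition determined relative to vehicle.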

The mark [7] stands for this setting: at 5.0 µM (retest, dose inferred, filed as 0.5).
Setting [8] is: at 50.0 µM (retest, dose inferred, filed as 5.0).

The panel holds about 79,000 compounds, 15% with a hit somewhere; the sample as a whole holds those more often. A number with no mark means an inactive call. Calls of active or inactive are those of the source. Rule as the data show it: active = growth inhibition above about 70%; inactive = the rest.

For `COC(=O)c1n[nH]c(C)c1N=NN1CCC(C(N)=O)CC1`, the growth inhibition is 30% in experiment [1] (setting [7]); 98% (active) in experiment [1] (setting [8]); 98.3% (active) in experiment [1] (at 50.0 µM); -8% in experiment [2] (setting [7]); 99% (active) in experiment [2] (setting [8]); 99.2% (active) in experiment [2] (at 50.0 µM). Besides, the growth inhibition in experiment [3] (setting [7]) is -13%; in experiment [3] (setting [8]), 99% (active); in experiment [3] (at 50.0 µM) it was 98.8% (active); in experiment [4] (setting [7]) it was -1%; in experiment [4] (setting [8]), 99% (active); in experiment [4] (at 50.0 µM), 97.8% (active). The growth inhibition in experiment [5] (setting [7]) is -5%; in experiment [5] (setting [8]), 98% (active); in experiment [5] (at 50.0 µM), 98.2% (active); in experiment [6] (setting [7]), 36%; in experiment [6] (setting [8]), 99% (active); in experiment [6] (at 50.0 µM), 99.2% (active).
As to `COc1cccc(CC2N(S(=O)(=O)c3ccc(C)cc3)CCC23C(=O)Nc2ccccc23)c1OC` (stereo not given), the growth inhibition in experiment [1] (setting [7]) is 10%; in experiment [1] (setting [8]) it was 94% (active); in experiment [1] (at 50.0 µM), 91.8% (active); in experiment [2] (setting [7]), 2%; in experiment [2] (setting [8]), 96% (active); in experiment [2] (at 50.0 µM), 69.4%. For the same compound, the growth inhibition is 10% in experiment [3] (setting [7]); 96% (active) in experiment [3] (setting [8]); 82.2% (active) in experiment [3] (at 50.0 µM); -3% in experiment [4] (setting [7]); 93% (active) in experiment [4] (setting [8]); 39% in experiment [4] (at 50.0 µM). For the same compound, the growth inhibition in experiment [5] (setting [7]) is -3%; in experiment [5] (setting [8]), 96% (active); in experiment [5] (at 50.0 µM), 80.7% (active); in experiment [6] (setting [7]) it was 3%; in experiment [6] (setting [8]), 96% (active); in experiment [6] (at 50.0 µM), 92.2% (active).
With `Cc1nc2sc3c(c2c2nnnn12)CCCC3`, the growth inhibition is 2% in experiment [1] (setting [7]); 28% in experiment [1] (setting [8]); 6.6% in experiment [1] (at 50.0 µM); 8% in experiment [2] (setting [7]); 29% in experiment [2] (setting [8]); 16.9% in experiment [2] (at 50.0 µM). In addition, the growth inhibition in experiment [3] (setting [7]) is 24%; in experiment [3] (setting [8]), 74% (active); in experiment [3] (at 50.0 µM) it was 53%; in experiment [4] (setting [7]), 4%; in experiment [4] (setting [8]), 23%; in experiment [4] (at 50.0 µM), -6.5%. The growth inhibition in experiment [5] (setting [7]) was 3%; in experiment [5] (setting [8]) it was 11%; in experiment [5] (at 50.0 µM), 27.6%; in experiment [6] (setting [7]), 7%; in experiment [6] (setting [8]), 31%; in experiment [6] (at 50.0 µM), 9.45%.
Take `S=C(NC(=S)Nc1ccc(Cl)cc1)Nc1ccc(Cl)cc1`: the growth inhibition in experiment [1] (setting [7]) is 4%; in experiment [1] (setting [8]), -4%; in experiment [1] (at 50.0 µM) it was 68%; in experiment [2] (setting [7]) it was 1%; in experiment [2] (setting [8]), 2%; in experiment [2] (at 50.0 µM), 61.9%. In addition, the growth inhibition was 5% in experiment [3] (setting [7]); 8% in experiment [3] (setting [8]); 72.1% (active) in experiment [3] (at 50.0 µM); -9% in experiment [4] (setting [7]); -8% in experiment [4] (setting [8]); 50.8% in experiment [4] (at 50.0 µM). The growth inhibition was -4% in experiment [5] (setting [7]); 2% in experiment [5] (setting [8]); 77.6% (active) in experiment [5] (at 50.0 µM); 20% in experiment [6] (setting [7]); 10% in experiment [6] (setting [8]); 78.7% (active) in experiment [6] (at 50.0 µM).
Take `O=C(C=P(c1ccccc1)(c1ccccc1)c1ccccc1)CC(=S)CC(=O)C=P(c1ccccc1)(c1ccccc1)c1ccccc1`: the growth inhibition in experiment [1] (setting [7]) was 31%; in experiment [1] (setting [8]) it was 71% (active); in experiment [1] (at 50.0 µM), 97.3% (active); in experiment [2] (setting [7]) it was 18%; in experiment [2] (setting [8]), 69%; in experiment [2] (at 50.0 µM), 97.8% (active). Moreover, the growth inhibition was 24% in experiment [3] (setting [7]); 85% (active) in experiment [3] (setting [8]); 97.8% (active) in experiment [3] (at 50.0 µM); -3% in experiment [4] (setting [7]); 61% in experiment [4] (setting [8]); 96.2% (active) in experiment [4] (at 50.0 µM). Besides, the growth inhibition was 9% in experiment [5] (setting [7]); 88% (active) in experiment [5] (setting [8]); 95.9% (active) in experiment [5] (at 50.0 µM); 8% in experiment [6] (setting [7]); 77% (active) in experiment [6] (setting [8]); 95.2% (active) in experiment [6] (at 50.0 µM).
As to `CCCCCCCN=C(N)c1ccc(C(=O)OCc2ccccc2)cc1`, the growth inhibition was 1% in experiment [1] (setting [7]); 86% (active) in experiment [1] (setting [8]); 99.5% (active) in experiment [1] (at 50.0 µM); -12% in experiment [2] (setting [7]); 76% (active) in experiment [2] (setting [8]); 99.8% (active) in experiment [2] (at 50.0 µM). For the same compound, the growth inhibition in experiment [3] (setting [7]) is 5%; in experiment [3] (setting [8]), 95% (active); in experiment [3] (at 50.0 µM) it was 99.8% (active); in experiment [4] (setting [7]) it was -2%; in experiment [4] (setting [8]) it was 80% (active); in experiment [4] (at 50.0 µM), 99.4% (active). Also, the growth inhibition in experiment [5] (setting [7]) is 0%; in experiment [5] (setting [8]) it was 77% (active); in experiment [5] (at 50.0 µM) it was 99.4% (active); in experiment [6] (setting [7]) it was 6%; in experiment [6] (setting [8]), 94% (active); in experiment [6] (at 50.0 µM), 99.7% (active).
Turning to `O=C(O)CC1(C(=O)O)CCCCC1`, the growth inhibition in experiment [1] (setting [7]) is -9%; in experiment [1] (setting [8]) it was 15%; in experiment [1] (at 50.0 µM) it was -16.4%; in experiment [2] (setting [7]) it was -4%; in experiment [2] (setting [8]), -1%; in experiment [2] (at 50.0 µM) it was -16.6%. In addition, the growth inhibition in experiment [3] (setting [7]) is -5%; in experiment [3] (setting [8]), -13%; in experiment [3] (at 50.0 µM) it was -21.6%; in experiment [4] (setting [7]), 6%; in experiment [4] (setting [8]), 0%; in experiment [4] (at 50.0 µM), 18.4%. The growth inhibition in experiment [5] (setting [7]) was -13%; in experiment [5] (setting [8]) it was -14%; in experiment [5] (at 50.0 µM), -6.9%; in experiment [6] (setting [7]), 11%; in experiment [6] (setting [8]), 17%; in experiment [6] (at 50.0 µM) it was 2.7%.
In the case of `O=C(CC(c1ccccc1Cl)C(C(=O)O)c1ccccc1)c1ccccc1` (stereo not given), the growth inhibition in experiment [1] (setting [7]) was 4%; in experiment [1] (setting [8]), 72% (active); in experiment [1] (at 50.0 µM), 81% (active); in experiment [2] (setting [7]), 4%; in experiment [2] (setting [8]) it was 71% (active); in experiment [2] (at 50.0 µM) it was 71.7% (active). Besides, the growth inhibition is 6% in experiment [3] (setting [7]); 72% (active) in experiment [3] (setting [8]); 92.5% (active) in experiment [3] (at 50.0 µM); 6% in experiment [4] (setting [7]); 83% (active) in experiment [4] (setting [8]); 91.5% (active) in experiment [4] (at 50.0 µM). Further, the growth inhibition in experiment [5] (setting [7]) is -4%; in experiment [5] (setting [8]), 67%; in experiment [5] (at 50.0 µM), 43.6%; in experiment [6] (setting [7]), -1%; in experiment [6] (setting [8]) it was 78% (active); in experiment [6] (at 50.0 µM) it was 92.1% (active).
As for `O=[N+]([O-])C1C(c2ccccc2)CC=CC1N1CCCC1` (stereo not given), the growth inhibition in experiment [1] (setting [7]) was 2%; in experiment [1] (setting [8]), 97% (active); in experiment [1] (at 50.0 µM), 98.5% (active); in experiment [2] (setting [7]), 15%; in experiment [2] (setting [8]), 95% (active); in experiment [2] (at 50.0 µM), 98% (active). Further, the growth inhibition was 17% in experiment [3] (setting [7]); 97% (active) in experiment [3] (setting [8]); 98% (active) in experiment [3] (at 50.0 µM); -2% in experiment [4] (setting [7]); 85% (active) in experiment [4] (setting [8]); 93.9% (active) in experiment [4] (at 50.0 µM). In addition, the growth inhibition in experiment [5] (setting [7]) was -3%; in experiment [5] (setting [8]), 95% (active); in experiment [5] (at 50.0 µM), 97.3% (active); in experiment [6] (setting [7]) it was 7%; in experiment [6] (setting [8]), 98% (active); in experiment [6] (at 50.0 µM), 98.2% (active).
Turning to `NC(=Nc1cc2ccccc2c2ccccc12)/N=C(/N)Nc1cc2ccccc2c2ccccc12`, the growth inhibition is 99% (active) in experiment [1] (setting [7]); 97% (active) in experiment [1] (setting [8]); 60.6% in experiment [1] (at 50.0 µM); 100% (active) in experiment [2] (setting [7]); 99% (active) in experiment [2] (setting [8]); 56.2% in experiment [2] (at 50.0 µM). Besides, the growth inhibition in experiment [3] (setting [7]) is 99% (active); in experiment [3] (setting [8]) it was 98% (active); in experiment [3] (at 50.0 µM), 51.1%; in experiment [4] (setting [7]), 99% (active); in experiment [4] (setting [8]), 98% (active); in experiment [4] (at 50.0 µM), 50.8%. Besides, the growth inhibition in experiment [5] (setting [7]) was 99% (active); in experiment [5] (setting [8]), 98% (active); in experiment [5] (at 50.0 µM) it was 60%; in experiment [6] (setting [7]), 99% (active); in experiment [6] (setting [8]), 98% (active); in experiment [6] (at 50.0 µM), 51.7%.
